Screening data: PubChem, National Center for Advancing Translational Sciences (NCATS)
An excerpt weighted towards active compounds, which were near 14% of everything screened.
NS1 function inh: influenza NS1 inhibition; hit rate 0.4% among 270,000; Potency, µM (highest dose often 46.1 µM), without a hit: at the top dose activity, positive = more growth; AID 2326; calls by dose curve; note: potency is the fitted concentration of half-maximal effect; actives are rising curves; nearly all actives have a fitted effect of over 50% in size
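In this qHTS, NS1 from influenza A is expressed in budding yeast, where it slows growth. Cells are switched from glucose to 2% galactose medium (pH 6.0, -URA), treated with compound, and growth recovery is read at OD600.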
LmPK inh: inhibitors of Leishmania mexicana pyruvate kinase; Q27686; purified LmPK, Kinase-Glo ATP luminescence, 1 h; Potency, µM (doses to about 57.5 µM), inactives show at the highest dose activity change, negative = inhibition, actives largely listed as inhibitors; hit rate 0.37% among 290,000; AID 1721; note: potency is the fitted concentration of half-maximal effect; % is set by controls: 0 for no effect and ±100 for the full control effect
Target sequence (Q27686 whole entry, looked up): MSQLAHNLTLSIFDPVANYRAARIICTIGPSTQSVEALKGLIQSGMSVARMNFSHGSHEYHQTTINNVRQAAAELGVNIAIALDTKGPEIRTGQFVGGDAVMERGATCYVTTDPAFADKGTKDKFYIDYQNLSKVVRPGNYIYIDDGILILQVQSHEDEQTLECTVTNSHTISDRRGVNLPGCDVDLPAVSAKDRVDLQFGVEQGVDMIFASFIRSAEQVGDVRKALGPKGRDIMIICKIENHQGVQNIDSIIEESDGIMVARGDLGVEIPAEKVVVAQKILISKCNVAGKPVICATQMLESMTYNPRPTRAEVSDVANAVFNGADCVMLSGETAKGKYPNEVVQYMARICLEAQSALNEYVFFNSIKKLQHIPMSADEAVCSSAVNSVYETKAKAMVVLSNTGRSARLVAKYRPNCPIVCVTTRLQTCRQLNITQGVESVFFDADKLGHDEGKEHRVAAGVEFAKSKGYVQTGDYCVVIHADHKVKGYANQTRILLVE
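ATP generated from ADP (0.1 mM) and PEP (0.5 mM) by 0.1 nM LmPK over 1 h at room temperature (pH 7.2 imidazole buffer) was detected by coupled luciferase luminescence. Values were normalized to uninhibited and no-enzyme wells.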
Shiga toxin inh: blocks Shiga toxin action in Vero cells | Vero cells, Shiga toxin protein synthesis inhibition reporter | inhibition, % at 38.7 µM | hit rate 9.2% among 290,000; in the data active = inhibition mostly above about 28%, no sharp cut-off; inactive = mostly below about 43%; note: 0% is about no effect
CHX counter: affects cycloheximide protein synthesis inhibition readout, counter-screen. cell reporter, cycloheximide protein synthesis inhibition counterscreen. max response, %. hit rate 12% among 300,000. AID 2314; in the data active = max response mostly above about 13%, no sharp cut-off; inactive = mostly below about 14%; note: read at 38.3 µM for the half of the compounds with a filed dose; 0% is about no effect
Giardia FBPA inh: blocks Giardia fructose-bisphosphate aldolase activity; purified Giardia FBPA; Potency, µM (titrated, usually from 59.6 µM), without a hit: at the top dose activity, negative = inhibition, hits mostly inhibitors; hit rate 0.71% among 290,000; AID 2451; note: potency is the fitted concentration of half-maximal effect; % is set by controls: 0 for no effect and ±100 for the full control effect; nearly all actives have a fitted effect of over 55% in size
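40 nM FBPA preincubated 10 min at RT with compound (up to 57.5 uM final), then substrate plus GAPDH/TPI/NAD/arsenate coupling and diaphorase/resazurin added. Fluorescence read after 20 min at RT, 525/598 nm.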
Numbers without * were called inactive; ? = inconclusive; nt = no result shown; + = active, no number; [ ] = remark or other dose. Unless noted, calls come from the whole dose curve; as a rule, active = well fitted curve in the direction sought with a large enough effect; inconclusive = small, poorly fitted or top-dose-only effect, or another doubt; inactive = no such curve, though single readings can be large; an effect the other way counts as inactive or inconclusive.

SMILES	NS1 function inh	LmPK inh	Shiga toxin inh	CHX counter	Giardia FBPA inh
CCN(CCCNC(=O)CN1C(=O)COc2ccc(S(=O)(=O)N3CCC(C)CC3)cc21)Cc1ccccc1	-2%	8%	-11	-7	0%
CCOc1ccc(CNc2ncc(-c3ccccc3)n2C)cc1	-23%	-4%	-3	-4	?
COc1ccc(-n2nc3cc(C)c(NC(=O)C(C)C)cc3n2)cc1	1%	4%	69*	36*	0%
CC(C)C[C@H](NC(=O)[C@H](CC(C)C)NC(=O)[C@@H](Cc1c[nH]c2ccccc12)NC(=O)[C@H](Cc1ccccc1)NC(=O)[C@@H](Cc1c[nH]c2ccccc12)NC(=O)[C@H](CCC(N)=O)NC(=O)[C@H](CCC(N)=O)NC(=O)[C@@H]1CCCN1C(=O)[C@H](CCCCN)NC(=O)[C@@H]1CCCN1C(=O)[C@H](N)CCCN=C(N)N)C(N)=O	nt	nt	-7	-3	1%
COc1ccccc1OCC(=O)N/N=C1\CCCCc2ccccc21	-3%	5%	19	17*	-8%
CCCN1CCC(=O)N(CCSc2ccc(OC)cc2)CC1	-2%	0%	11	9	4%
CC1Oc2ccccc2C=C1/C=N/NC(=O)c1ccccc1O (configuration not stated)	-8%	4%	+	43*	1%
CC(C)C[C@@H](CC(=O)N[C@@H](CCC(=O)O)CC(=O)O)NC(=O)[C@@H]1CNCC[C@H]1NC(=O)C[C@H](CCCN)NC(=O)C[C@H](CO)NC(=O)[C@@H]1CNCC[C@H]1N	nt	nt	nt	nt	-21%
CO[C@H]1COC(=O)[C@H](C)COC(=O)C/C=C\[C@@H](C)[C@H](OC)COC(=O)C/C=C\[C@@H]1C	nt	nt	nt	nt	-1%[12.9 µM]
O=C(Nc1ccc(Cl)cc1Cl)Nn1cnnc1	3%	-3%	-4	-3	nt
CSc1ccc(CN(C)Cc2cc(=O)oc3c(C)c(C)ccc23)cc1	1%	-2%	-6	-4	4%
Cc1cc(O)cc2c1O[C@](C)(CCC[C@H](C)CCC[C@H](C)CCCC(C)C)CC2	nt	nt	5	-1	-11%
O=C(COc1ccc2c(c1)oc(=O)c1ccccc12)NCCN1CCOCC1	-21%	3%	-8	-2	4%
Cc1csc(NC(=O)c2cccs2)n1	-18%	?	100*	55*	-7%
Cc1cccc(C(=O)NNc2ncnc3c2cnn3C)c1	nt	16%	36	30*	-4%
N#C/C(=C\N1CCN(Cc2ccc3c(c2)OCO3)CC1)c1nc2ccccc2s1	-11%	-2%	50	12	-14%
Cc1ccc(NCc2ccccc2OCc2ccccc2F)cc1	-9%	-2%	27*	18*	-11%
NNC(=O)CSc1cccc2cccnc12	21%	5%	-3	-2	-17%
Cc1cc2nc([C@H](C)C(=O)c3ccc(Cl)cc3)c(=O)[nH]c2cc1C	0%	nt	nt	nt	nt
CN(C)/C=C/c1onc(-c2c(F)cccc2Cl)c1C#N	nt	-6%	109*	27*	-3%
CC(=O)c1ccc(Nc2cc(C)nc3ccccc23)cc1	nt	0%	37	18*	7%
Cc1ccc(C(=O)O/N=C(\N)Cc2ccc([N+](=O)[O-])cc2)c(Cl)c1	-76%	2%	42	9.8*	-3%
Cc1ccc(N2C(=O)CS(=O)C(c3ccccc3)C2=O)cc1C (configuration not stated)	15%	-12%	65*	28*	-3%
O=C(NNC(=S)Nc1ccc(Br)cc1)c1ccccc1Br	-28%	11%	72	11	18%
Cn1c(-c2ccc(F)cc2)cnc1SCC(=O)Nc1ccccc1N1CCOCC1	-6%	-8%	56*	27*	8%
SMILES	NS1 function inh	LmPK inh	Shiga toxin inh	CHX counter	Giardia FBPA inh
Cc1ccc(/C=C/C(=O)NCc2cccs2)o1	nt	-3%	91*	18*	-4%
COc1ccccc1C(=O)N/C(=C\c1cn(C)c2ccccc12)C(=O)NCCCn1ccnc1	8%	3%	15	-3	nt
CC1(C)Cc2c(sc3nc(-c4cc5ccccc5o4)n(N)c(=O)c23)CO1	-20%	3%	42	19*	0%
Cc1ccc(SCc2nc(-c3ccccn3)no2)cc1	-54%	1%	69*	25*	-2%
Cc1ccc(C)c(CN2CCC(CNC(=O)Nc3ccc(F)c(Cl)c3)CC2)c1	-2%	-8%	-2	-1	0%
COc1ccccc1C(=O)Nc1ccc2c(c1)OCO2	-47%	?	61*	43*	-4%
CCOC(=O)C1CCN(C(=O)c2ccc(OC3CCN(C(=O)CCOC)CC3)cc2)CC1	-1%	0%	2	7	-1%
Cc1ccc(NC(=O)CSc2nccn2Cc2ccco2)cc1	-15%	-8%	90*	78*	nt
COCc1cc(CN(C)C(=O)C2CCC(=O)N(Cc3cccc(OC)c3)C2)[nH]n1 (configuration not stated)	-3%	5%	4	-4	nt
O=C(/C=C/c1ccccc1[N+](=O)[O-])OCC(=O)c1ccccc1	-5%	-1%	79*	37*	-1%
CC(C)CCOCC(O)CCC(=O)NNC(=S)Nc1ccccc1 (configuration not stated)	3%	-1%	-3	6	8%
Cc1oc(-c2ccccc2)cc1C(=O)Nc1ccccc1	-17%	-6%	20	10	-7%
CC(=O)Oc1ccccc1-c1nc(/C=C/c2ccccc2)no1	-15%	-6%	63*	47*	5%
O=C(CCC(=O)NC1CCCCC1)Nc1cccnc1	5%	-1%	-2	1	11%
COC(=O)c1cccc(NC(=O)c2cc3ccccc3o2)c1	-73%	-2%	35*	29*	-9%
O=C(c1cc2cc(Br)ccc2o1)N1CCCC1	-33%	10%	61*	39*	-5%
Cc1ccc(-c2noc(CN3CCC(C(N)=O)CC3)n2)cc1	2%	-7%	84*	41*	-8%
CCOC(=O)c1ccc(Nc2nc(C)cc(C)n2)cc1	0%	1%	-1	6	4%
COc1cccc2cc(C(=O)c3ccccc3)oc12	-36%	-25%	166*	68*	-4%
COc1ccc(NC(=O)c2cccc3c(Br)cccc23)cc1	1%	1%	22	1	7%
CCOC(=O)C(=Cc1ccc(OCc2ccc([N+](=O)[O-])cc2)c(OC)c1)C(=O)OCC	-3%	5%	27	43*	-1%
NC(=O)CN1C(=O)NC2(CCOc3ccccc32)C1=O (configuration not stated)	5%	5%	-2	11	-2%
CCC(=O)c1ccc(OCc2ccc(C#N)cc2)cc1	2%	0%	77	28*	4%
COc1ccccc1NS(=O)(=O)c1cccc(NC(=O)c2cc3ccccc3oc2=O)c1	11%	-10%	87*	60*	11%
Cc1cccc2cc3c(NC(=O)C(C)(C)C)nn(CC(C)C)c3nc12	4%	0%	-4	-3	6%
